The results in this text go back to PubChem BioAssay (Tox21).

The structures appear in SMILES notation. Results filed as inconclusive are left out. Entries that show only a call come without a potency. Some structures have more than one record in an assay (separate samples or runs), and their calls can disagree. The source made the active and inactive calls. Calls follow the shape of the dose curve; as a rule, active = well fitted cell-killing curve with a large enough effect in the repeat runs; inconclusive = weak or mixed curves; inactive = no such curve, though single readings can be large or run the other way.
Potency is read from the fitted curve at half-maximal effect.

This experiment in a line: qHTS assay for identifying genotoxic compounds that show differential cytotoxicity against isogenic chicken DT40 cell lines with known DNA damage response pathways - Rad54/Ku70 mutant cell line (AID 743015). Also: nearly all actives have a fitted effect of over 60% in size. As to conditions: DT40 Rad54/Ku70 mutant viability, CellTiter-Glo, 40 h; series mostly up to 66.8 µM. From the text: National Center for Advancing Translational Sciences [NCATS]
NIH Chemical Genomics Center [NCGC]
U.S. Environmental Protection Agency [EPA]
National Institutes of Environmental Health Sciences [NIEHS]
National Toxicology Program [NTP]
U.S. Food and Drug Administration [FDA]
DNA repair pathways play a critical role in cellular homeostasis by repairing DNA damage induced by endogenous processes and xenobiotics. Isogenic chicken DT40 cell lines deficient in different DNA repair pathways can be used to identify genotoxic compounds and aid in characterizing the nature of the DNA damage induced. Two DNA repair-deficient cell lines with disrupted genes, Rad54/Ku70 or Rev3, were used to screen the Tox21 10K compound library. Possible genotoxicity was based on the presence of a significant increase in cytotoxicity in one or more of the DNA repair-deficient cell lines compared to that observed in the parental DNA repair-proficient cell line. CellTiter Glo viability assay (Promega, Madison, WI) was used to measure cell viability in these cells after compound treatment. This assay includes the data from the Rad54/Ku70 mutant cell line.
Tox21 Assay Protocol Summary:
300 DT40 mutant cells in 5 uL/well were dispensed into white, solid-bottom 1536-well plates using a Multidrop Combi (ThermoFisher Scientific, Waltham, MA) dispenser. After the assay plates were incubated at 37 C/5% CO2 for approximately 0.5 hour, 23 nL of compounds dissolved in DMSO, positive controls or DMSO only was transferred into the assay plate by a pintool work station (Kalypsys, San Diego, CA). The assay plates were incubated at 37 C/5% CO2 for 40 hours. After 5 uL per well of CellTiter-Glo reagent was added into each well of the assay plates, the plates were incubated for 30 min at room temperature and the luminescence intensity of the plates was measured using a ViewLux (PerkinElmer, Shelton, CT) plate reader.
For orientation: Quantitative high-throughput screening tests each substance at several concentrations.
As to `CC/C=C\CC1=C(C)CCC1=O`, the Potency entry is “inactive”. Consider `CCCCCCOc1ccccc1C(N)=O`, for which the Potency was 21.1 µM (active). On the same count and under the same terms, the value for `CCCOC(OCCC)OCCC` was “inactive”.

Turning to `O=C1CCCC(=O)O1`, the Potency entry is “inactive”. The same measure, in the same setting: the value for `COCCOCCOCCOCCOCCO` was “inactive”; that for `CC(C)=CCOC(=O)c1ccccc1` was “inactive”. Regarding `CC(C)CCCC(C)(C)O`, the Potency entry was “inactive”. The same measure, in the same setting: the value for `COP(=O)(OC)OC(c1ccc(Cl)cc1)P(=O)(OC)OC` (stereo not given) was “inactive”; that for `COc1ccc(OC)c(Cl)c1` was “inactive”; that for `C=CC(OCC)OCC` was “inactive”. With `CCC(C)(CCC(C)C)C(=O)O` (stereo not given), the Potency entry is “inactive”. On the same count and under the same terms, the value for `OCCN(CCO)c1cccc(Cl)c1` was “inactive”; that for `OCCCCC(O)CO` (stereo not given) was “inactive”. Still for that read-out and setting: the value for `CCCC/C=C\CCCCCCCCCC=O` was “inactive”. Same read-out and setting: the entry for `CCCCCCCCC(=O)Cl` is “inactive”. For `CC(C)(C)NC(N)=O`, the Potency entry is “inactive”. Still for that read-out and setting: the entry for `C=C1CC/C=C(\C)CC[C@@H]2[C@@H]1CC2(C)C` is “inactive”; for `C=C(C)C(=O)OCCN(CC)CC` it is “inactive”; for `COc1cc(C(=S)N2CCOCC2)cc(OC)c1OC` it is “inactive”. On the same count and under the same terms, the value for `CC(=O)/C=C/C1C(C)=CCC(C)C1(C)C` (stereo not given) was 48.6 µM (active); that for `Nc1nnc(-c2cccc(Cl)c2Cl)c(N)n1` was “inactive”; that for `CC(C)(C)c1n[nH]c(=S)n(N)c1=O` was “inactive”.

Take `O=C(/N=N/C(=O)OCc1ccccc1)OCc1ccccc1`: the Potency is 61.1 µM (active). Same read-out and setting: the entry for `CNS(=O)(=O)CCc1ccc2[nH]cc(C3CCN(C)CC3)c2c1` is “inactive”.

Turning to `CCCCOCCOC(=O)COc1nc(Cl)c(Cl)cc1Cl`, the Potency result was “inactive”. Turning to `O=P(O)(O)OP(=O)(O)O`, the Potency was 11.9 µM (active) and inactive. The same measure, in the same setting: the value for `CC(CO)c1ccccc1` (stereo not given) was “inactive”; that for `CC(=O)Nc1ccc(S(=O)(=O)Nc2ccc([N+](=O)[O-])cc2)cc1` was “inactive”; that for `CC(C)C(=O)OCCc1ccccc1` was “inactive”. As for `COC(=O)C1CC(=O)C(C(=O)OC)CC1=O` (stereo not given), the activity change, negative = cytotoxicity was -1.14% [at 8.55 µM] (inactive). Take `CCOC(=O)c1ccc(OC(=O)CCCCCN=C(N)N)cc1`: the Potency entry is “inactive”. Still for that read-out and setting: the entry for `CC1COc2ccccc2N1` (stereo not given) is “inactive”; for `CN=C(NC#N)Nc1ccc(C2=NNC(=O)CC2C)cc1` (stereo not given) it is “inactive”; for `CC(S)C(=O)NCC(=O)O` (stereo not given) it is “inactive”. Take `CN1C(C)(C)CCCC1(C)C`: the Potency result is “inactive”.

Take `Brc1ccc(-c2ccccc2)cc1`: the Potency result was “inactive”. For `COc1ccc(C2CNC(=O)C2)cc1OC1CCCC1` (stereo not given), the Potency result was “inactive”.

In the case of `C=Cc1ccccn1`, the Potency result was “inactive”. The same measure, in the same setting: the entry for `CCCCCCOC(=O)CC` is “inactive”; for `CC1=CCC(C(C)C)=CC1` it is “inactive”.
